{"source": "PubChem BioAssay AID1508625", "about": "(Wald Lab, School of Medicine, Case Western Reserve …, 2021)", "assay": "enhancers of NK cell killing of ovarian tumor cells, primary screen, imaging, OVCAR3, primary NK cells, calcein-AM imaging (AID 1508625);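 further: compound given to NK cells 16 h before adding targets at 1.5 to 1 ratio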", "details": "OVCAR3 lysis by primary NK cells, at 5 µM; z-score: measured here: robust Z-score, single-point normalisation", "data": [{"smiles": "O=[N+]([O-])c1ccc(CNC2CCCC2)cc1", "values": [{"measurement": "corrected activity, negative = more killing", "value": -5.52, "unit": "%"}, {"measurement": "z-score", "value": -1.76}]}, {"smiles": "CC1C2CCCN2CCN1Cc1cccc(Oc2ccccc2)c1", "note": "(configuration not stated)", "values": [{"measurement": "corrected activity, negative = more killing", "value": -1.23, "unit": "%"}, {"measurement": "z-score", "value": -0.537}]}, {"smiles": "O=C(Nc1ccc(Cc2ccncc2)cc1)C1CCC(N2C(=O)C3CC=CCC3C2=O)CC1", "note": "(configuration not stated)", "values": [{"measurement": "corrected activity, negative = more killing", "value": -4.96, "unit": "%"}, {"measurement": "z-score", "value": -1.89}]}, {"smiles": "COC(=O)c1cc(C=O)c(O)c(C=O)c1", "values": [{"measurement": "corrected activity, negative = more killing", "value": -2.3, "unit": "%"}, {"measurement": "z-score", "value": -1.01}]}, {"smiles": "NC(=O)CN1CCOCCN(CC(N)=O)CCOCC1", "values": [{"measurement": "corrected activity, negative = more killing", "value": -12.6, "unit": "%"}, {"measurement": "z-score", "value": -2.65}]}, {"smiles": "CCOc1cc(C2Nc3ccccc3NC3=C2C(=O)CC(C)(C)C3)ccc1OC(C)=O", "note": "(configuration not stated)", "values": [{"measurement": "corrected activity, negative = more killing", "value": 0.693, "unit": "%"}, {"measurement": "z-score", "value": 0.309}]}, {"smiles": "CC(C)=NNC(=O)C(=O)Nc1cccc(Cl)c1", "values": [{"measurement": "corrected activity, negative = more killing", "value": -3.01, "unit": "%"}, {"measurement": "z-score", "value": -1.56}]}, {"smiles": "COc1ccc(C)cc1NC(=O)c1cc(S(=O)(=O)NC2CCCCC2C)ccc1F", "note": "(configuration not stated)", "values": [{"measurement": "corrected activity, negative = more killing", "value": -0.89, "unit": "%"}, {"measurement": "z-score", "value": -0.24}]}, {"smiles": "COc1ccc(NC(=O)NCCc2ccncc2)cc1", "values": [{"measurement": "corrected activity, negative = more killing", "value": 0.111, "unit": "%"}, {"measurement": "z-score", "value": 0.0619}]}, {"smiles": "CCCCCCCNC(=O)c1ccc2c(c1)ncn2-c1cccc(F)c1", "values": [{"measurement": "corrected activity, negative = more killing", "value": -3.62, "unit": "%"}, {"measurement": "z-score", "value": -0.976}]}, {"smiles": "O=C(CSc1nnc(-c2cccc(Br)c2)o1)c1ccc2c(c1)CCCC2", "values": [{"measurement": "corrected activity, negative = more killing", "value": -3.57, "unit": "%"}, {"measurement": "z-score", "value": -1.33}]}]}
